Reference: the supplement of paper PMC12350171
Where a name gives a salt, the structure may show the parent alone. A number with no mark means an inactive call.

Assays:
Settings in all cases: 20 µM
[1] = tested on: Salmonella enterica typhimurium; assay: growth AUC normalised to DMSO control (fraction of control); higher = less growth inhibition, active = hit call of the paper
Method in brief: (§1)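 Pathogens passaged twice anaerobically were inoculated at a starting OD578 of 0.01 into pre-reduced mGAM plates with drug at 20 μM and 1% DMSO, sealed with breathable membranes. Haemophilus parainfluenzae medium was supplemented with hemin and NAD. OD578 was read hourly for 24 h, with three biological replicates. Growth-curve AUC was computed by the trapezoidal rule up to the exponential-to-stationary transition and normalised to DMSO controls on the same plate.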

Shigella flexneri = assay: as above
Method in brief: as §1

Vibrio cholerae = assay: as above
Method in brief: as §1

[2] = tested on: Yersinia pseudotuberculosis; assay: as above
Method in brief: as §1

P. vulgatus RND KO = assay: growth AUC normalised to DMSO control (median) (fraction of control); higher = less growth inhibition, active = hit call of the paper
Method in brief: (§2)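 In 96-well plates of mGAM seeded at OD578 0.01, strains that had been passaged twice overnight without oxygen were exposed to approved-drug library compounds at 20 μM with 1% DMSO. Hourly OD578 readings were taken for 24 h in an anaerobic incubator. The trapezoidal-rule area under the curve, with curves truncated at entry into stationary phase, was expressed relative to same-plate vehicle wells as the median of three biological replicates.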

P. vulgatus WT = assay: as above
Method in brief: as §2

[3] = tested on: S. enterica typhimurium WT; assay: as above
Method in brief: as §2

[4] = tested on: S. enterica typhimurium tolC KO; assay: as above
Method in brief: as §2
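Wherever growth AUC normalised to DMSO control (median) is given: active when median AUC fell below 0.1.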

Structure (SMILES)	growth AUC normalised to DMSO control [1]	growth AUC normalised to DMSO control (Shigella flexneri)	growth AUC normalised to DMSO control (Vibrio cholerae)	growth AUC normalised to DMSO control [2]	growth AUC normalised to DMSO control (P. vulgatus RND KO)	growth AUC normalised to DMSO control (P. vulgatus WT)	growth AUC normalised to DMSO control [3]	growth AUC normalised to DMSO control [4]
CCCCOc1cc(C(=O)OCCN(CC)CC)ccc1N [Benoxinate hydrochloride]	1	0.991	0.936	0.992	1	0.977	0.978	0.991
CCc1cccc2c3c([nH]c12)C(CC)(CC(=O)O)OCC3 (stereo not given) [Etodolac]	1.01	1.06	1.06	1.02	0.99	1.01	1.02	1.02
C#C[C@]1(OC(C)=O)CC[C@H]2[C@@H]3CCC4=C[C@@H](OC(C)=O)CC[C@@H]4[C@H]3CC[C@@]21C [Ethynodiol diacetate]	0.971	0.988	0.963	0.986	0.922	0.954	0.997	0.941
NNCCc1ccccc1 [Phenelzine sulfate]	1.03	1.05	1.03	1.02	1.1	1.16	0.994	0.955
CCN(Cc1ccncc1)C(=O)C(CO)c1ccccc1 (stereo not given) [Tropicamide]	1.01	0.987	0.995	1	0.996	0.995	1.01	1
CC(CN1c2ccccc2Sc2ccccc21)N(C)C (stereo not given) [Promethazine hydrochloride]	0.983	1.03	0.961	0.957	0.718	0.682	1	0.98
CC(C)NCC(O)c1ccc2ccccc2c1 (stereo not given) [Pronethalol hydrochloride]	0.991	1	0.999	0.982	1	1.01	0.994	0.989
CN(C)CCCO[C@@H]1[C@H]2OC(C)(C)O[C@H]2O[C@@H]1[C@H](O)CO [Amiprilose hydrochloride]	0.904	1	0.986	0.997	0.969	0.966	1.01	1
O=C(O[C@@H]1C[C@@H]2C[C@H]3C[C@H](C1)N2CC3=O)c1c[nH]c2ccccc12 [Dolasetron mesilate]	1.04	1.01	0.999	1.01	1.02	1.04	1.01	0.984
CC(C(=O)O)c1ccc(-c2ccccc2)c(F)c1 (stereo not given) [Flurbiprofen]	0.986	0.98	0.96	0.985	0.994	0.991	0.995	0.977
CCOC(=O)C1=C[C@]2(CC)CCCN3CCc4c(n1c1ccccc41)[C@@H]32 [Vinpocetine]	0.974	1.03	0.904	1.01	1	0.988	1	0.972
CC(C)(O/N=C(\C(=O)N[C@@H]1C(=O)N2C(C(=O)[O-])=C(C[n+]3ccccc3)CS[C@H]12)c1csc(N)n1)C(=O)O [Ceftazidime pentahydrate]	0.016 (active)	0.0524 (active)	0.494 (active)	0.186 (active)	0.0283 (active)	0.0233 (active)	0.214	0.0609 (active)
CNCCC(Oc1ccc(C(F)(F)F)cc1)c1ccccc1 (stereo not given) [Fluoxetine hydrochloride]	0.996	1	0.975	0.991	0.991	0.997	1.01	0.934
O=c1n(CCCN2CCN(c3cccc(Cl)c3)CC2)nc2ccccn12 [Trazodone hydrochloride]	0.992	0.991	0.957	0.984	0.993	1.01	1	0.964
CC(=O)OC[C@H]1O[C@@H]([S-])[C@H](OC(C)=O)[C@@H](OC(C)=O)[C@@H]1OC(C)=O.CCP(CC)CC.[Au+] [Auranofin]	0.877 (active)	1.01	0.67 (active)	0.672 (active)	0.00406 (active)	0.233	0.855	0.862
CCCCC(CC)CNC(=N)NC(=N)NCCCCCCNC(=N)NC(=N)NCC(CC)CCCC (stereo not given) [Alexidine dihydrochloride]	0.981	0.833 (active)	0.924	0.731 (active)	0.0131 (active)	0.00943 (active)	0.977	0.964
Cc1cccc(C)c1OCC(C)N (stereo not given) [Mexiletine hydrochloride]	1.01	1.05	1.05	1.01	1.03	1.05	1	0.999
CN1Cc2c(N)cccc2C(c2ccccc2)C1 (stereo not given) [Nomifensine maleate]	0.977	1.01	0.961	0.94	1	0.987	0.997	1
CC(=O)SCC(Cc1ccccc1)C(=O)NCC(=O)OCc1ccccc1 (stereo not given) [Racecadotril]	1	1	1	1.01	1.06	1.05	1	0.963
Nc1ccn([C@@H]2CS[C@H](CO)O2)c(=O)n1 [Lamivudine]	0.98	0.986	0.995	1.01	1	1.02	1	0.992
N=C(N)N/N=C/c1c(Cl)cccc1Cl [Guanabenz acetate]	0.936 (active)	0.998	1.03	0.973	0.983	0.98	0.946	0.967
Nc1ccn([C@@H]2O[C@H](CO)[C@@H](O)[C@@H]2O)c(=O)n1 [Cytarabine]	1	0.998	1	0.986	0.993	0.989	0.998	0.997
CCC(=O)[C@@]1(C)[C@H](C)C[C@H]2[C@@H]3CCC4=CC(=O)C=C[C@]4(C)[C@H]3[C@@H](O)C[C@@]21C [Rimexolone]	1.01	1.01	1.01	0.997	1.03	1.07	1	0.999
NCCCC(O)(P(=O)(O)O)P(=O)(O)O [Alendronate sodium]	1.03	1.05	1.1	1.02	1.05	1.06	1	0.99
CCN1CCC[C@H]1CNC(=O)c1c(O)c(Cl)cc(Cl)c1OC [Raclopride]	1	0.983	0.985	0.951	1.04	1.04	0.994	1
COC(c1ccccc1)(c1ccccc1)[C@H](Oc1nc(C)cc(C)n1)C(=O)O [Ambrisentan]	0.98	1.02	1.01	1.01	0.997	0.983	0.991	0.99
CN(C)CCN(Cc1ccccc1)c1ccccn1 [Tripelennamine hydrochloride]	1	0.993	1.01	0.973	0.982	0.985	0.965	1
CCOC(=O)C1=C(C)NC(C)=C(C(=O)OCC)C1c1ccccc1/C=C/C(=O)OC(C)(C)C [Lacidipine]	1.01	1	1.02	1.02	1.07	1.06	1	1
COc1ccc(-c2cc(=S)ss2)cc1 [Anethole-trithione]	1.02	1.05	0.91	1.19	1.02	1.04	0.985	0.91
CCCCC1C(=O)N(c2ccccc2)N(c2ccccc2)C1=O [Phenylbutazone]	1.01	0.991	0.973	1.01	1.03	1.07	1	0.964
